Test results from the antibiotic and cytotoxicity screens of Wong et al. (2023).
The campaign covered roughly 39,000 compounds. About 500 (1.3%) were called active. Only a selection was taken, and actives are over-represented in it overall.

tested on: S. aureus RN4220; test: growth inhibition call (relative growth <= 0.2); conditions: 50 µM

Compound	growth inhibition call
CO[C@H](CN(C)S(=O)(=O)c1cn(C)cn1)[C@H](C)CN(C(=O)Nc1ccc(C(F)(F)F)cc1)[C@H](C)CO	active
C[C@@H]1CCCCO[C@@H](CN(C)C(=O)C2CCCCC2)[C@@H](C)CN([C@@H](C)CO)C(=O)c2cc(NS(=O)(=O)c3cccs3)ccc2O1	inactive
CO[C@@H]1CN(C)C(=O)c2ccc(NC(=O)C3CCOCC3)cc2OC[C@@H](C)N(C(=O)Nc2ccc(C(F)(F)F)cc2)C[C@H]1C	active
C[C@@H]1CN([C@H](C)CO)C(=O)c2c(c3ccccc3n2C)-c2ccccc2CO[C@H]1CN(C)Cc1ccc(C(=O)O)cc1	inactive
C[C@H]1CN([C@@H](C)CO)S(=O)(=O)c2ccc(C#CCN(C)C)cc2O[C@H]1CN(C)Cc1cccnc1	inactive
O=C(C[C@@H]1CC[C@H]2[C@@H](COC[C@@H](O)CN2C(=O)Nc2ccc(Cl)c(Cl)c2)O1)NCc1ccc(Cl)c(Cl)c1	inactive
C[C@H]1CN([C@@H](C)CO)C(=O)c2cccc(NC(=O)Nc3ccc(C(F)(F)F)cc3)c2O[C@@H]1CN(C)C(=O)NC1CCCCC1	inactive
COc1cccc2c1C(=O)c1c(O)c3c(c(O)c1C2=O)CC(O)(C(=O)CO)CC3OC1CC(N)C(O)C(C)O1 (stereo unspecified) [listing 1 of 2 here]	inactive
C[N+](C)(C)CCCCCCNC(=O)[C@@H]1C[C@@H]2C(=O)N[C@@H](CCCC[N+](C)(C)C)C(=O)N2[C@@H]1c1ccc(O)cc1	active
Clc1ccc(COC(Cn2ccnc2)c2ccc(Cl)cc2Cl)c(Cl)c1.O=[N+]([O-])O (stereo unspecified)	inactive
CCCN(C)C[C@H]1OCCCC[C@H](C)Oc2ccc(NC(=O)CCC(F)(F)F)cc2C(=O)N([C@H](C)CO)C[C@@H]1C	inactive
C[C@H](CO)N1C[C@H](C)[C@@H](CN(C)C(=O)Nc2cccc(C(F)(F)F)c2)OCc2cnnn2CCCC1=O	inactive
C[C@@H]1CN([C@@H](C)CO)C(=O)Cc2cc(NC(=O)c3ccncc3)ccc2O[C@@H]1CN(C)S(=O)(=O)c1ccc(F)cc1	inactive
O=C1CN(N=Cc2ccc(-c3ccc([N+](=O)[O-])cc3)o2)C(=O)[N-]1.[Na+]	inactive
C[C@H]1CCCCO[C@H](CN(C)S(=O)(=O)c2ccc(F)cc2)[C@@H](C)CN([C@@H](C)CO)C(=O)c2cc(NS(C)(=O)=O)ccc2O1	inactive
O=C(Nc1nc(OCCN2CCCC2=O)cnc1-c1cc(Cl)cc(Cl)c1)c1cc2ccccc2s1	inactive
C[C@@H]1CN([C@H](C)CO)S(=O)(=O)c2ccc(C#CC3(O)CCCC3)cc2O[C@H]1CN(C)C(=O)Cc1cccnc1	inactive
CC1=C(C(=O)O)N2C(=O)C(NC(=O)C(N)c3ccccc3)C2SC1 (stereo unspecified)	inactive
C[C@H](O)C#Cc1cnc2c(c1)C(=O)N([C@H](C)CO)C[C@H](C)[C@@H](CN(C)C(=O)Nc1ccc(C(F)(F)F)cc1)O2	inactive
C[C@H](CO)N1C[C@H](C)[C@H](CN(C)C(=O)c2ccccc2)OCCCC[C@H](C)Oc2ccc(NC(=O)CCC(F)(F)F)cc2C1=O	inactive
CCC1OC(=O)C(C)C(OC2CC(C)(OC)C(O)C(C)O2)C(C)C(OC2OC(C)CC(N(C)C)C2O)C(C)(O)CC(C)CN(C)C(C)C(O)C1(C)O (stereo unspecified)	active

Compound	growth inhibition call
COc1ccc(C2=N[C@@H](c3ccc(Cl)cc3)[C@@H](c3ccc(Cl)cc3)N2C(=O)N2CCNC(=O)C2)c(OC(C)C)c1	active
C=C1c2cccc(O)c2C(=O)[C@@H]2C(=O)[C@]3(O)C(=O)[C@@H](C(N)=O)C(=O)[C@@H](N(C)C)[C@@H]3[C@@H](O)[C@H]12	inactive
COc1cc(NC(=O)CCN2CCC(OC(=O)Nc3ccccc3-c3ccccc3)CC2)c(Cl)cc1CNC[C@H](O)c1ccc(O)c2nc(O)ccc12	inactive
COc1cc(Cl)ccc1Oc1ccc(Cl)cc1Cl	inactive
COc1ccc(S(=O)(=O)N(C)C[C@@H]2Oc3ccc(NC(=O)CCN4CCOCC4)cc3CC(=O)N([C@@H](C)CO)C[C@H]2C)cc1	inactive
CNC[C@@H]1OCCCC[C@H](C)Oc2ccc(NC(=O)Nc3ccc(C(F)(F)F)cc3)cc2C(=O)N([C@H](C)CO)C[C@@H]1C	inactive
Cc1ccc(S(=O)(=O)N(C)C[C@@H]2Oc3ncc(C#CCC(C)C)cc3C(=O)N([C@@H](C)CO)C[C@H]2C)cc1	inactive
C[C@H]1CN([C@@H](C)CO)C(=O)c2cc(NC(=O)Nc3ccc(C(F)(F)F)cc3)ccc2O[C@@H]1CN(C)CC1CCCCC1	inactive
C[C@@H]1CCCCO[C@H](CN(C)CC2CC2)[C@H](C)CN([C@H](C)CO)C(=O)c2cc(NC(=O)Nc3ccc(C(F)(F)F)cc3)ccc2O1	active
CC(C)NC(=O)N(C)C[C@@H]1Oc2ccc(NC(=O)Cc3ccccc3)cc2CC(=O)N([C@@H](C)CO)C[C@H]1C	inactive
Cn1cncc1[C@@](N)(c1ccc(Cl)cc1)c1ccc2c(c1)c(-c1cccc(Cl)c1)cc(=O)n2C	active
C/C=C/C1=C(C(=O)O)N2C(=O)[C@@H](NC(=O)[C@H](N)c3ccc(O)cc3)[C@H]2SC1	active
CC(C)NC(=O)Nc1ccc2c(c1)C(=O)N([C@H](C)CO)C[C@H](C)[C@@H](CN(C)C(=O)Nc1ccc(F)cc1)OCCCC[C@@H](C)O2	inactive
CC[C@@H](C)CCCC(=O)N[C@@H](CCN)C(=O)N[C@H](C(=O)N[C@@H](CCN)C(=O)N[C@H]1CCNC(=O)[C@H]([C@@H](C)O)NC(=O)[C@H](CCN)NC(=O)[C@H](CCN)NC(=O)[C@H](CC(C)C)NC(=O)[C@@H](CC(C)C)NC(=O)[C@H](CCN)NC1=O)[C@@H](C)O	inactive
CON=C(C(=O)NC1C(=O)N2C(C(=O)O)=C(C[N+]3(C)CCCC3)CSC12)c1csc(N)n1.[Cl-] (stereo unspecified)	active
C[C@H]1CN([C@@H](C)CO)S(=O)(=O)c2ccc(C#Cc3ccccc3)cc2O[C@@H]1CN(C)C(=O)CN(C)C	inactive
Cc1ccc(S(=O)(=O)N(C)C[C@@H]2OCCCC[C@H](C)Oc3ccc(NC(=O)c4ccccc4)cc3C(=O)N([C@@H](C)CO)C[C@H]2C)cc1	inactive
Cn1c(=O)c2cn3ncccc3c2n(C)c1=O	inactive
C[C@@H]1CN([C@H](C)CO)C(=O)c2cc(NS(=O)(=O)c3cn(C)cn3)ccc2O[C@@H](C)CCCCO[C@@H]1CN(C)CC1CC1	inactive
O=C1O[C@@H](c2ccccc2)[C@@H](c2ccccc2)N2[C@@H](c3ccc(O)cc3)[C@]3(C(=O)Nc4ccc(C#CC5=CCCCC5)cc43)[C@@H](C(=O)O)[C@H]12	active
CC(C)C[C@H]1NC(=O)[C@@H](CCCN)NC(=O)[C@H](C(C)C)NC(=O)[C@H]2CCCN2C(=O)[C@@H](Cc2ccccc2)NC(=O)[C@@H](CC(C)C)NC(=O)[C@@H](CCCN)NC(=O)[C@H](C(C)C)NC(=O)[C@H]2CCCN2C(=O)[C@@H](Cc2ccccc2)NC1=O	inactive

Compound	growth inhibition call
C[C@@H]1CCCCO[C@H](CN(C)C(=O)Nc2ccc(C(F)(F)F)cc2)[C@@H](C)CN([C@H](C)CO)C(=O)c2cc(NC(=O)Cc3ccccc3)ccc2O1	inactive
C[C@@H]1O[C@@H](O[C@@H]2[C@@H](O)[C@H](OCCc3ccc(O)c(O)c3)O[C@H](COC(=O)/C=C/c3ccc(O)c(O)c3)[C@H]2O)[C@H](O)[C@H](O)[C@H]1O	inactive
C[C@@H]1CCCCO[C@@H](CN(C)Cc2ccc(C(=O)O)cc2)[C@H](C)CN([C@H](C)CO)C(=O)c2cc(NC(=O)Nc3ccc(F)cc3)ccc2O1	inactive
CC1COc2c(C3(N)CC3)c(F)cc3c(=O)c(C(=O)O)cn1c23.CS(=O)(=O)O (stereo unspecified)	inactive
CCCC#Cc1ccc2c(c1)O[C@@H](CN(C)S(=O)(=O)c1cccc(F)c1)[C@@H](C)CN([C@H](C)CO)S2(=O)=O	inactive
COc1ccc2c3c(n(c2c1)C)[C@@H](CO)N(C[C@]13CN(C1)C(=O)CN(C)C)C(=O)CN(C)C	inactive
CC[C@H]1OC(=O)[C@H](C)[C@@H](O[C@H]2C[C@@](C)(OC)[C@@H](O)[C@H](C)O2)[C@H](C)[C@@H](O[C@@H]2O[C@H](C)C[C@H](N(C)C)[C@H]2O)[C@](C)(O)C[C@@H](C)CN(C)[C@H](C)[C@@H](O)[C@]1(C)O	inactive
COC(=O)c1c2oc(c1C(=O)OC)C(=O)N(C)Cc1cn(nn1)C[C@@H](C)NC(=O)N[C@H](CO)CC2	inactive
COc1cccc2c1C(=O)c1c(O)c3c(c(O)c1C2=O)CC(O)(C(=O)CO)CC3OC1CC(N)C(O)C(C)O1 (stereo unspecified) [listing 2 of 2 here]	inactive
O=C(NC1CCN(CCCCC2(C(=O)NCC(F)(F)F)c3ccccc3-c3ccccc32)CC1)c1ccccc1-c1ccc(C(F)(F)F)cc1	active
CC(C)CC#Cc1ccc2c(c1)O[C@H](CN(C)S(=O)(=O)c1ccc(F)cc1)[C@H](C)CN([C@H](C)CO)S2(=O)=O	inactive
C[C@@H]1CN([C@@H](C)CO)C(=O)c2cccc(NC(=O)C3CC3)c2O[C@H]1CN(C)Cc1ccc(C(=O)O)cc1	inactive
O=C(C[C@@H]1CC[C@H]2[C@@H](COC[C@H](O)CN2C(=O)Nc2ccc(C(F)(F)F)cc2)O1)NCCc1ccncc1	active
C[C@@H]1CN([C@H](C)CO)C(=O)c2cc(NC(=O)C3CCCCC3)ccc2O[C@@H](C)CCCCO[C@H]1CN(C)C(=O)Nc1ccc(F)cc1	inactive
COc1cccc(S(=O)(=O)N(C)C[C@@H]2Oc3ncc(C#CC(C)C)cc3C(=O)N([C@@H](C)CO)C[C@H]2C)c1	inactive
CSCC[C@H](NC(=O)[C@H](Cc1c[nH]c2ccccc12)NC(=O)CNC(=O)[C@@H](NC(=O)[C@H](Cc1ccc(OS(=O)(=O)O)cc1)NC(=O)[C@H](CC(=O)O)NC(=O)[C@H](CCC(N)=O)NC(=O)[C@@H]1CCC(=O)N1)[C@@H](C)O)C(=O)N[C@@H](CC(=O)O)C(=O)N[C@@H](Cc1ccccc1)C(N)=O	inactive
COc1ccccc1NC(=O)N(C)C[C@H]1Oc2ncc(C#CCN(C)C)cc2C(=O)N([C@@H](C)CO)C[C@@H]1C	inactive
COc1ccc(CNC(=O)C[C@@H]2C[C@H]3c4cc(NC(=O)NC5CCCC5)ccc4O[C@H]3[C@@H](CO)O2)cc1	inactive
COCC#Cc1ccc2c(c1)O[C@H](CN(C)S(=O)(=O)c1ccc(C)cc1)[C@H](C)CN([C@@H](C)CO)S2(=O)=O	inactive
